In ChEMBL document CHEMBL5308541, “MAIP: An Open-Source Tool to Enrich High-Throughput Screening Output and Identify Novel, Druglike Molecules with Antimalarial Activity” (ACS Med Chem Lett, 2023):
The campaign covered roughly 4,800 compounds. About 420 (8.8%) showed an effect of 50% or more. The sample holds strong results, similar compounds and a random draw of the others, so the mix is not that of the screen.

What follows are compounds tested on Plasmodium falciparum (assay: Confirmatory screen in NF54 nanoGlo assay, in single point, at 2uM, 72h). Details: timepoint 72 hour.
Format: functional, Erythrocyte
For `O[C@H]1CCN(Cc2cccc(NCc3cn4ccnc4s3)c2)C1`, the “% Inhibition” value was 38%.
For `COc1ccc(-c2cc(C(=O)Nc3ccc(N4CCN5CCCC5C4)cc3)c3c(C)noc3n2)cc1` (stereo unspecified), the “% Inhibition” value was 41%.
For `COc1ccc2c(N3CC[C@H](CN4CCCC4)C3)ccnc2c1`, the “% Inhibition” value was 99%.
With `Cc1ccccc1-c1cccc(N2CCC(NCC3CCNCC3)CC2)c1` the “% Inhibition” value was 99%.
`CN1CCN(CCc2ccc(N[C@H]3CCCN(Cc4ccccc4)C3(C)C)cc2)CC1` was tested, and the “% Inhibition” value was 10%.
`c1ccc(-c2nc3c(c(NCCNc4ncccn4)n2)CCC3)nc1` was tested, and the “% Inhibition” value was 25%.
For `Cn1cncc1[C@@H]1CNC[C@H]1CNC(=O)c1ccccc1NC1CCCCC1`, the “% Inhibition” value was 79%.
With `O=C1CN(C(=O)c2ccnc3ccccc23)CCN1Cc1ccccc1F` the “% Inhibition” value was 53%.
For `Cc1ccn2cc(-c3ccc(N4CCC(NCc5cccnc5)CC4)cc3)nc2c1`, the “% Inhibition” value was 60%.
With `Cc1cc(N2CCC(NC3CCCC3Cc3ccc(F)cc3)CC2)nc(N)n1` (stereo unspecified) the “% Inhibition” value was 96%.
In the case of `Nc1nc(NCC2CCN(CCc3ccccc3)CC2)cc([C@H]2C[C@@H](N)C2)n1`, the “% Inhibition” value is reported as 23%.
`CN(C[C@H](O)COc1cccc(CNCCCOc2cccnc2)c1)C1CCCCC1` was tested, and the “% Inhibition” value was 30%.
With `Nc1ccnc(-c2cccc3[nH]ccc23)c1` the “% Inhibition” value was 6%.
`OC1(c2ccc(Cl)cc2)CCN(C[C@@H]2CCCN3CCCC[C@H]23)CC1` was tested, and the “% Inhibition” value was 73%.
For `Cc1nc(N2CCN(C)CC2)cc(N2CCN(S(=O)(=O)c3ccccc3C(F)(F)F)CC2)n1`, the “% Inhibition” value was 67%.
For `CCN(Cc1[nH]c2ccc(Cl)cc2c1C)CC1CCN(C2CCN(C)CC2)CC1`, the “% Inhibition” value was 89%.
`N[C@H]1CC[C@@H](NC2CCN(c3ccc(F)c(F)c3)CC2)CC1` was tested, and the “% Inhibition” value was 45%.
With `O[C@@H](CNCc1cc2cc(Cl)c(Cl)cc2[nH]1)c1ccc(F)cc1` the “% Inhibition” value was 79%.
With `O[C@H]1CCN(Cc2ccccc2CNc2cccc(-n3ccnc3)n2)C1` the “% Inhibition” value was 94%.
For `COCCN1CCC[C@H](CNCc2cnn(-c3ccc4ccccc4c3)c2)C1`, the “% Inhibition” value was 12%.
With `Cc1cc(N2CCC(Nc3ccnc4ccncc34)CC2)nc(C)n1` the “% Inhibition” value was 9%.
For `COc1ccc2c(O)c(Br)c(C)nc2c1`, the “% Inhibition” value was 78%.
In the case of `Cc1cc(N2CCC(NCCc3c[nH]cn3)CC2)nc(-c2ccccc2)n1`, the “% Inhibition” value is reported as 17%.
In the case of `CN(C)CCN1CCC(NC2CCC(O)(c3cccc(Cl)c3)CC2)CC1` (stereo unspecified), the “% Inhibition” value is reported as 30%.
With `CCCN1CCC(Nc2cc(C)nc3ccccc23)CC1` the “% Inhibition” value was 77%.
With `CN1CCC(N(C)C[C@H](Nc2ncnc3ccccc23)c2ccccc2)CC1` the “% Inhibition” value was 99%.
In the case of `CCOc1cc2nccc(N3C[C@H]4CN(C)C[C@H]4C3)c2cc1OCC`, the “% Inhibition” value is reported as 98%.
`Cc1noc(-c2ccnc(NC[C@@H](c3ccccn3)N3CCOCC3)c2)n1` was tested, and the “% Inhibition” value was 93%.
For `COc1ccnc(NCCCc2nc(-c3ccncc3)cs2)n1`, the “% Inhibition” value was 65%.
For `Cc1cc(N2CCC(N(C)Cc3cc(-c4ccccc4)n[nH]3)CC2)nc(N)n1`, the “% Inhibition” value was 21%.
In the case of `CCCN(CCN1CCN(CC)CC1)c1nc(-c2ccccn2)nc2c1CCC2`, the “% Inhibition” value is reported as 6%.
For `Cc1cnccc1NCCNCc1ccc(OC(C)C)c(Cl)c1`, the “% Inhibition” value was 73%.
With `Cc1ccc2nc(NC[C@H]3CCN(C4CC4)C3)cc(C)c2c1` the “% Inhibition” value was 93%.
`COc1ccc(CNCc2cc3ccccc3[nH]2)cc1CN(C)C` was tested, and the “% Inhibition” value was 59%.
With `CCOc1cc(C(=O)NC2CCN(CC3CCCC3)CC2)cc(-c2ccccc2)c1OC` the “% Inhibition” value was 95%.
For `Cc1nc2ccc(CNC3CCN(c4ccc(F)c(F)c4)CC3)cc2[nH]1`, the “% Inhibition” value was 56%.
In the case of `CCN1CCN([C@H]2CCN(c3ccnc4ccncc34)C2)CC1`, the “% Inhibition” value is reported as 97%.
`Cc1cc(NC[C@H](O)COc2ccc(F)cc2)nc2ccccc12` was tested, and the “% Inhibition” value was 76%.
For `Cc1sc2nc(-c3ccccn3)nc(NCCc3nccn3C)c2c1-c1ccccc1`, the “% Inhibition” value was 71%.
For `CCN1CCC(N2CCC(C(=O)NCCc3ccc(OC(F)(F)F)cc3)CC2)CC1`, the “% Inhibition” value was 48%.
In the case of `CC(C)c1ccc(-c2noc(CCN3CCN(CCCN(C)C)CC3)n2)cc1`, the “% Inhibition” value is reported as 25%.
`FC(F)(F)c1ccc(N2CCC[C@H](NC3CCN(Cc4ccco4)CC3)C2)nc1` was tested, and the “% Inhibition” value was 21%.
In the case of `CN1CCC(Oc2ccc(NC(=O)c3cn4ccnc4s3)cn2)CC1`, the “% Inhibition” value is reported as 86%.
`CN(C)CCN1CCC(CNCc2ccc3ncccc3c2)CC1` was tested, and the “% Inhibition” value was 5%.
In the case of `Cc1cc(N2CC3COCCC3(C(=O)O)C2)nc2ccc(F)cc12` (stereo unspecified), the “% Inhibition” value is reported as -2%.
For `c1cc(CN2CCN(c3cc(N4CCN(Cc5ccncc5)CC4)ncn3)CC2)ccn1`, the “% Inhibition” value was 0%.
In the case of `Cc1cnccc1NCCNCc1cnc(N2CCCCC2)nc1`, the “% Inhibition” value is reported as 61%.
In the case of `CNc1nc(C)c(-c2ccnc(Nc3cccc(S(C)(=O)=O)c3)n2)s1`, the “% Inhibition” value is reported as 58%.
With `Cc1ccc2nc(CCCNC3CCN(c4cc(C)nc(N)n4)CC3)oc2c1` the “% Inhibition” value was 29%.
In the case of `Cc1cc(C)c(-c2csc(Nc3ncnc4[nH]ncc34)n2)cc1C`, the “% Inhibition” value is reported as 19%.
In the case of `Cc1cc(O)c(Cl)cc1-c1ccc2nccc(N)c2c1`, the “% Inhibition” value is reported as 90%.
In the case of `CC(C)CCOc1ccc2[nH]c(-c3cc(N4CCC[C@@H]4CS(C)(=O)=O)ccn3)cc2c1`, the “% Inhibition” value is reported as 99%.
For `Cc1cc(NCCCN2CCC[C@H](O)C2)c2cc(F)ccc2n1`, the “% Inhibition” value was 28%.
In the case of `CCc1ccc2ncnc(NCCCN3CCN(CCO)CC3)c2c1`, the “% Inhibition” value is reported as 43%.
With `NCC1(O)CCN(c2ccnc3cc(F)c(Cl)cc23)CC1` the “% Inhibition” value was 94%.
For `COc1cc2nc(NCC3(N4CCN(C)CC4)CCCC3)cc(C)c2cc1OC`, the “% Inhibition” value was 84%.
With `CCOc1cccc(N2CCN(C(=O)c3cc(-c4ccc(F)cc4)[nH]n3)CC2)n1` the “% Inhibition” value was 32%.
In the case of `CN(C)C1CCN(CCN[C@H]2CCc3ccc(F)cc32)CC1`, the “% Inhibition” value is reported as 85%.
With `OC1CN(Cc2cnc(C3CCCCC3)nc2)CCC1Nc1ncccn1` (stereo unspecified) the “% Inhibition” value was 1%.
In the case of `CCN1CCC[C@H](Nc2cccc(-n3ccnc3)n2)C1`, the “% Inhibition” value is reported as 33%.
For `Fc1cccc(Cl)c1CN1CCC(NC[C@H]2CCCOC2)CC1`, the “% Inhibition” value was 24%.
With `NC(=O)[C@]1(O)CCN(c2ccnc3ccc(Oc4ccccc4)cc23)C1` the “% Inhibition” value was 29%.
With `CCOc1ccc2nc(CN(CC)CC3CCN(C4CCN(C)CC4)CC3)ccc2c1` the “% Inhibition” value was 82%.
With `Cc1nc(-c2ccccn2)nc(NC2CCN(CC(F)F)CC2)c1C` the “% Inhibition” value was 35%.
For `COc1ccc(-c2cncc(C(=O)NCC3CCN(CCN(C)C)CC3)c2)cc1`, the “% Inhibition” value was 94%.
`Fc1ccc(N2CCC(N[C@@H]3COC4(CCNCC4)C3)CC2)cc1F` was tested, and the “% Inhibition” value was 13%.
`CN(C)C1(CNc2nc(C(F)(F)F)nc3cc(F)ccc23)CCCCCC1` was tested, and the “% Inhibition” value was 61%.
`Cc1ccccc1-c1cccc(CNCCCN2CCC[C@H](O)C2)c1` was tested, and the “% Inhibition” value was 12%.
For `COC(CN(Cc1nc(N)nc(Nc2ccc(C)cc2)n1)Cc1nc(N)nc(Nc2ccc(C)cc2)n1)OC`, the “% Inhibition” value was 84%.
`Cc1cc(NC[C@H]2CN(CC(C)C)CCO2)c2ccccc2n1` was tested, and the “% Inhibition” value was 26%.
For `COc1ccc2nc(C)cc(NCc3cccc(NC(=O)c4ccco4)c3)c2c1`, the “% Inhibition” value was 96%.
